Measurements published in PubChem BioAssay AID1159580 (chemical genetic matrix, 2015).
“And” between values parts separate entries of the source, which are not always exact repeats. Equal values may be shown once. The whole screen tested about 5,500 compounds, of which about 2,000 (36%) were called active. Inconclusive results (about 18%) are left out. Rule as the data show it: active = normalized growth mostly below about 0.91 (no sharp cut-off); inconclusive = no clear call, values can overlap the other calls; inactive = mostly above about 0.92. The list shows a part of the results.

Test: chemical genetic growth profiling, strain panel (AID 1159580);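 also: tested at 20 µM; growth read once vehicle control cultures reached saturation at 30 °C; 1 = growth at the plate median or of vehicle wells; lower values mean less growth of the strain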
Conditions: S. cerevisiae deletion strains, growth OD

Measured: normalized growth

CC(C)CCCC(C)C1CCC2C3CC[C@H]4CCCC[C@]4(C)C3CC[C@]12C (some centres not stated)
inactive: locus YAL013W, strain DEP1, active compounds read low 1.09 | locus YAL021C, strain ccr4, active compounds read low 1 | locus YAL026C, strain drs2, active compounds read low 1.02 | locus YAL030W, strain snc1, active compounds read low 1.02 | locus YBL061C, strain skt5, active compounds read low 1.02 | locus YBR009C, strain hhf1, active compounds read low 1.03 | locus YBR021W, strain FUR4, active compounds read low 1.04 | locus YBR023C, strain chs3, active compounds read low 1.02 | locus YBR171W, strain sec66, active compounds read low 1.02 | locus YBR229C, strain ROT2, active compounds read low 0.963 | locus YBR231C, strain swc5, active compounds read low 1.03 | locus YBR279W, strain paf1, active compounds read low 1.02 | locus YCL011C, strain gbp2, active compounds read low 1.02 | locus YCL016C, strain dcc1, active compounds read low 1.02 | locus YCL029C, strain bik1, active compounds read low 0.985 | locus YCL061C, strain MRC1, active compounds read low 1.02 | locus YCL069W, strain vba3, active compounds read low 1.01 | locus YCR088W, strain abp1, active compounds read low 1.01 | locus YDL005C, strain med2, active compounds read low 1.02 | locus YDL035C, strain GPR1, active compounds read low 0.971 | locus YDL040C, strain nat1, active compounds read low 1.01 | locus YDL074C, strain BRE1, active compounds read low 0.959 | locus YDL101C, strain DUN1, active compounds read low 0.952 | locus YDL134C, strain PPH21, active compounds read low 0.985 | locus YDL185W, strain tfp1, active compounds read low 0.966 | locus YDL192W, strain arf1, active compounds read low 0.983 | locus YDR001C, strain nth1, active compounds read low 1.01 | locus YDR069C, strain doa4, active compounds read low 1.05 | locus YDR101C, strain arx1, active compounds read low 0.99 | locus YDR137W, strain rgp1, active compounds read low 1 | locus YDR150W, strain NUM1, active compounds read low 0.965 | locus YDR159W, strain sac3, active compounds read low 1.04 | locus YDR162C, strain NBP2, active compounds read low 0.964 | locus YDR195W, strain ref2 1.03 | locus YDR297W, strain sur2, active compounds read low 1.02 | locus YDR318W, strain mcm21, active compounds read low 1 | locus YDR334W, strain swr1, active compounds read low 1.01 | locus YDR335W, strain msn5, active compounds read low 1.02 | locus YDR388W, active compounds read low 0.987 | locus YDR392W, strain spt3, active compounds read low 0.98 | locus YDR502C, strain sam2, active compounds read low 0.978 | locus YEL003W, strain gim4, active compounds read low 1.03 | locus YEL037C, strain rad23, active compounds read low 1.01 | locus YEL061C, strain CIN8 (second series), active compounds read low 1.01 | locus YEL061C, strain CIN8, active compounds read low 0.994 | locus YER015W, strain faa2, active compounds read low 1.02 | locus YER016W, strain bim1, active compounds read low 1.02 | locus YER110C, active compounds read low 0.988 | locus YER111C, strain swi4, active compounds read low 1.03 | locus YER155C, strain BEM2 (second series), active compounds read low 1.04 | locus YER155C, strain BEM2, active compounds read low 0.998 | locus YER167W, strain BCK2, active compounds read low 1.01 | locus YFR010W, strain ubp6, active compounds read low 1.02 | locus YGL078C, strain dbp3, active compounds read low 0.994 | locus YGL086W, strain mad1, active compounds read low 1.01 | locus YGL167C, strain pmr1, active compounds read low 1.01 | locus YGL173C, strain kem1, active compounds read low 1.02 | locus YGL227W, strain vid30, active compounds read low 1.03 | locus YGL240W, strain doc1, active compounds read low 1.05 | locus YGL248W, strain PDE1, active compounds read low 0.984 | locus YGL253W, strain hxk2, active compounds read low 1 | locus YGR078C, strain PAC10, active compounds read low 0.967 | locus YGR135W, strain pre9, active compounds read low 0.965 | locus YGR229C, strain SMI1, active compounds read low 0.979 | locus YGR252W, strain gcn5, active compounds read low 1 | locus YHR013C, strain ard1, active compounds read low 1.05 | locus YHR027C, strain rpn1, active compounds read low 1.01 | locus YHR030C, strain SLT2, active compounds read low 0.997 and 0.984 | locus YHR079C, strain IRE1 (second series), active compounds read low 1 | locus YHR079C, strain IRE1, active compounds read low 1 | locus YHR094C, strain hxt1, active compounds read low 0.988 | locus YHR129C, strain ARP1, active compounds read low 0.993 | locus YHR142W, strain chs7, active compounds read low 0.982 | locus YHR200W, strain rpn10, active compounds read low 0.978 | locus YIL066C, strain RNR3, active compounds read low 0.974 | locus YIL073C, strain SPO22, active compounds read low 1.08 | locus YIL125W, strain kgd1, active compounds read low 0.991 | locus YIR030C, strain dcg1, active compounds read low 0.987 | locus YJL092W, strain hpr5, active compounds read low 1.01 | locus YJL095W, strain BCK1 (second series), active compounds read low 1.01 | locus YJL095W, strain BCK1, active compounds read low 0.976 and 0.988 | locus YJL115W, strain asf1, active compounds read low 1.01 | locus YJL129C, strain trk1, active compounds read low 1.01 | locus YJL134W, strain LCB3, active compounds read low 0.991 | locus YJL154C, strain vps35, active compounds read low 1 | locus YJL164C, strain tpk1, active compounds read low 1.02 | locus YJL166W, strain qcr8, active compounds read low 1.02 | locus YJL168C, strain set2, active compounds read low 0.988 | locus YJL187C, strain SWE1 (second series), active compounds read low 0.966 | locus YJL187C, strain SWE1, active compounds read low 1.02 | locus YJR043C, strain POL32, active compounds read low 1.05 | locus YJR066W, strain TOR1, active compounds read low 0.931
